Bioassay records (PubChem)
Only some compounds are listed: those with a hit (about 3% of all), similar ones and a draw of the others.
SENP8 block-1: blocks the human protease SENP8; purified SENP8, Z-RLRGG-aminoluciferin cleavage, luminescence; Q96LD8; inhibition, % at 10 µM; 330,000 compounds, 1.2% hits; AID 2540; in the data active = inhibition above about 50%
Target sequence (Q96LD8 whole entry, looked up): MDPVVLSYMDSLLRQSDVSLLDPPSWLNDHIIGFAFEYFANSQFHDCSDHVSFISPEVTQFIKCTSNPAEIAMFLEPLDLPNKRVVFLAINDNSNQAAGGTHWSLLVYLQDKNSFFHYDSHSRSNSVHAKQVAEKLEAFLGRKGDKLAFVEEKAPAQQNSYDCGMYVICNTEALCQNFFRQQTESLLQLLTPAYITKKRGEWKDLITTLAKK
C8 TRAIL sens: sensitizes caspase-8 expressing cells to TRAIL | NB7+C8 cells + TRAIL, ATPlite viability luminescence | inhibition (viability loss, TRAIL sensitization), % at 10 µM | 360,000 compounds, 1% hits;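 active = compounds causing at least 50% loss of cell viability in the single-dose screen, relative to plate controls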
PPC-1+TRAIL kill: PPC-1 cancer cell killing with TRAIL present | PPC-1 cells + TRAIL, ATPLite viability luminescence | cell killing (% activity), % at 4 µM or 5 µM | 220,000 compounds, 0.41% hits;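 active = cell killing above 50% in the first pass at 4 µM, then a duplicate retest at 5 µM averaging 50% or more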
SENP8 block-2: inhibitors of human SENP8 protease; Q96LD8; recombinant SENP8, Nedd8 substrate fluorescence; inhibition, % at 20 µM; 360,000 compounds, 0.64% hits; AID 602440; in the data active = inhibition mostly above about 40%, no sharp cut-off; inactive = mostly below about 27%
SENP6 inh: SENP6 protease inhibition. Q9GZR1. Recombinant SENP6 catalytic domain, aminoluciferin luminescence. 330,000 compounds, 1.8% hits. inhibition, % at 10 µM;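 active = inhibition above about 50% at the single tested dose, limit read from the data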
SENP7 inh: blocks the human protease SENP7. Q9BQF6. recombinant SENP7, Z-RLRGG-aminoluciferin luminescence, 40 min. 330,000 compounds, 1.5% hits. inhibition, % at 5 µM;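 active = inhibition above about 50% at the single test dose, limit read from the data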
Target sequence (Q9BQF6 706-1050 limits assumed): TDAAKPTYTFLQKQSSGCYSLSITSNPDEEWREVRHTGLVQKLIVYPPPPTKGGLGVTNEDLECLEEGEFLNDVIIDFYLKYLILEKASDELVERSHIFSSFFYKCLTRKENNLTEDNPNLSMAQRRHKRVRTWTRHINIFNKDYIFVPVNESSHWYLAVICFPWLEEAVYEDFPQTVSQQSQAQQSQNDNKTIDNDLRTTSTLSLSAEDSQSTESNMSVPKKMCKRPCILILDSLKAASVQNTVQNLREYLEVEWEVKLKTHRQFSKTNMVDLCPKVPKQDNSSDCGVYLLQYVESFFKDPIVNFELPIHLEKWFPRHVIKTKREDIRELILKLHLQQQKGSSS
Numbers stand for hits; 0 = inactive; - = no result given; ! = not confirmed by another sample.

SMILES	SENP8 block-1	C8 TRAIL sens	PPC-1+TRAIL kill	SENP8 block-2	SENP6 inh	SENP7 inh
Cn1cccc1/C=C1\SC(=Nc2cccc(O)c2)NC1=O	54.3	0	0	0	77.8	52.2
Cc1nc(-c2cccc(NC(=O)c3ccc(-n4nccc4C)cc3)c2)cs1	0	60	-	0	0	0
Cc1ccnc(NC(=S)NC(=O)c2ccco2)c1	0	53	0	0	0	0
COc1ccccc1C1N=C(c2ccccc2C)NO1 (stereo unspecified)	75	0	-	0	83	78
Cc1ccccc1NC(=O)CSc1nnc(-c2ccco2)c(-c2ccco2)n1	0	0	0	42	0	0
O=C(c1ccco1)[C@@H]1[C@@H]2C(=O)N(c3ccccc3)C(=O)[C@@H]2C2c3ccccc3C=CN21 (stereo partly specified)	64	0	0	0	87	0
N#Cc1ccc(OCC(=O)OCC(=O)c2ccc[nH]2)cc1	0	0	-	0	0	0
CCc1nc2ccc(C(=O)NCCc3c[nH]c4ccccc34)cn2c1N(C=O)CCC(C)C	-	0	-	0	-	-
CC(=O)Nc1ccc(S(=O)(=O)NCCC(=O)OCc2csc(CC(=O)Nc3ccccc3C)n2)cc1	0	0	-	0	0	0
CN(C)c1ncc(C2=C(Cl)C(=O)C(N3CCCC3)=C(Cl)C2=O)s1	0	0	-	46	0	0
CCCCCc1cc(=O)oc2c(C(CCN3CCCC3)c3cc(OC)c(OC)c(OC)c3)c(OC)cc(OC)c12 (stereo unspecified)	0	53	0	0	0	0
C[C@H](CO)N1C[C@H](C)[C@@H](CN(C)S(=O)(=O)c2ccc(F)cc2)Oc2ccc(NC(=O)CCN3CCOCC3)cc2C1=O	0	0	-	0	0	0
CC(=O)Nc1ccc(NC(=O)C(C)OC(=O)CSc2ccc(Br)cc2C)cc1 (stereo unspecified)	0	0	-	0	0	0
Brc1ccccc1-c1nnc(-c2cccnc2)o1	0	0	0	0	0	0
Oc1ccc(-c2cc(-c3ccc(O)cc3)nc(-c3ccccc3)n2)cc1	0	0	-	0	0	0
CCOC(=O)C1=CCN(S(=O)(=O)c2ccccc2Cl)C1c1cccc(F)c1 (stereo unspecified)	-	70.9	-	0	-	-
Cc1cccc(N2CCN(C(=S)Nc3ccc4nc(N5CCN(C)CC5)cc(C)c4c3)CC2)c1C	-	93	-	0	-	-
O=C1c2ccccc2C(=O)c2[nH]c(=O)[nH]c21	0	75.3	-	54.8	65.4	0
S=c1nc[nH]c2nc[nH]c12	0	71	-	0	0	0
OC(c1ccc2c(c1)OCO2)c1ncc(-c2cccc(C(F)(F)F)c2)[nH]1 (stereo unspecified)	-	0	-	0	-	-
O=C1C(O)=C(O)C(=O)c2ccccc21	57.6	0	-	60.7	79.6	54.9
CCC(C)(C)C1CCc2[nH]nc(C(=O)N/N=C(\C)c3ccco3)c2C1 (stereo unspecified)	0	0	0	0	58.0	0
O=C1C(=Cc2ccccc2Cl)CCc2ccccc21	-	53	-	0	-	-
COc1ccc2nc(SCC(=O)NC3(C#N)CCCCC3)[nH]c2c1	0	0	-	0	0	0
O=C(c1noc2c1CSc1ccccc1-2)N1CCN(c2ccc(Cl)cc2)CC1	0	0	-	0	0	0
SMILES	SENP8 block-1	C8 TRAIL sens	PPC-1+TRAIL kill	SENP8 block-2	SENP6 inh	SENP7 inh
CC(C)(C)c1ccc(-c2noc(CCC(=O)Nc3cccnc3)n2)cc1	0	50.1	-	0	0	0
CC(=O)N1CCc2c(sc(NC(=O)c3ccc([N+](=O)[O-])o3)c2C(N)=O)C1	-	61.5	-	0	-	-
CCOc1ccc(-n2c(C)cc(C(=O)CCl)c2C)cc1	0	53	0	0	0	0
O=C(CN1C2=NCCCN2c2ccccc21)c1ccc(Br)s1	0	0	0	41	0	0
COc1ccc(NC(=S)Nc2ccc3nc(C)c(C)nc3c2)cc1	0	0	0	0	0	0
COc1ccc(CN(C)C(=O)c2ccc(NS(=O)(=O)c3ccc4[nH]c(=O)[nH]c4c3)cc2)c(OC)c1OC	0	0	-	0	0	0
CC1(C(=O)NCC2CC2)Cc2c(-c3ccc4c(c3)OCO4)ccnc2O1 (stereo unspecified)	-	0	-	0	-	-
COCCCNC(=O)C[C@H]1C[C@H](C(=O)N2CCCCC2)[C@@]2(C)c3[nH]c4cc(-c5ccco5)ccc4c3CCN2C1=O	-	0	-	0	-	0
Brc1ccc(-c2noc(C3CCCCC3)n2)cc1	0	0	0	0	0	0
CCC(=O)Nc1cccc(NC(=S)NC(=O)c2cc3ccccc3o2)c1	0	0	0	0	0	76.0
Nc1[nH]ncc1N=Nc1ccc(Cl)cc1	0	0	0	48	0	0
CSc1ccccc1NC(=O)CN(C)C(=O)COc1cccc2cccnc12	0	0	-	0	0	0
COc1cc(NC(=O)c2c(F)c(F)c(OC)c(F)c2F)ccc1NC(=O)c1cccs1	0	0	-	0	0	0
O=C1C(=Cc2cccc(Cl)c2)CCc2ccccc21	-	0	-	0	-	-
O=C(O)c1cc(NN=Nc2cccc(S(=O)(=O)O)c2)cc([N+](=O)[O-])c1	0	0	-	0	0	0
CCOc1ccc(CCNC(=O)Cn2ncn3nc(-c4ccc(OC)cc4)cc3c2=O)cc1	0	0	-	0	0	0
C/C(=N\NC(=O)c1ccc(Cl)cc1)c1ccccn1	0	51	-	0	0	0
N#CC1=C(N)C(C#N)(C#N)[C@H](c2ccoc2)[C@H]2CN(Cc3ccccc3)CC=C12	84	0	0	0	91	77
Cc1c(C(=O)Nc2ccccn2)oc2c(Cl)cccc12	0	0	-	0	0	0
Cc1cc(C)cc(NC(=O)/C(C#N)=C/c2cn(CC(=O)NCc3ccco3)c3ccccc23)c1	0	66	50	0	0	0
NS(=O)(=O)c1ccc(CCNC(=O)C2CCN(C(=O)Nc3ccccc3)CC2)cc1	0	0	-	0	0	0
Cc1cc(NC(=O)c2ccc3c(c2)OCCO3)no1	0	87	0	0	0	0
CCN(CC)c1ccc(/C=N/NC(=O)c2ccccn2)cc1	0	64.6	0	0	0	0
CCOc1cc(/C=N\NC(=O)c2ccc(NC(=O)C(C)(C)C)cc2)ccc1OC(=O)c1cccc(C)c1	0	59	0	0	0	0
C/C(=N\NC(=O)c1cccc(F)c1)c1cccc(NC(=O)c2ccc(F)cc2)c1	0	0	0	0	0	0
SMILES	SENP8 block-1	C8 TRAIL sens	PPC-1+TRAIL kill	SENP8 block-2	SENP6 inh	SENP7 inh
Cc1cc(Br)c(OCc2ccc(C(=O)N/N=C/c3ccc[nH]3)cc2)c(Br)c1	0	68	-	0	0	0
COc1ccccc1CN(C)C(=O)c1cccc(S(=O)(=O)N2CCc3ccccc3C2)c1	0	0	-	0	0	0
O=C1NCCCC1C(=O)N/N=C/c1cc([N+](=O)[O-])ccc1O (stereo unspecified)	0	0	0	44.7	0	0
O=C(c1cccs1)N1CCCc2ccccc21	0	0	0	0	0	0
CCc1ccc(/C=N/Nc2ncnc3nc[nH]c23)cc1	0	60	0	0	0	0
Oc1ccccc1C=NNc1nc2ccccc2s1	-	0	-	0	-	-
CN(Cc1cnc2nc(N)nc(N)c2n1)c1ccc(C(=O)N[C@@H](CCC(=O)O)C(=O)O)cc1	0	85!	-	0	0	0
O=[N+]([O-])c1ccc(N=Nc2ccc(O)c3ccccc23)cc1	-	63	-	45	-	-
